In one assay the test system is CAMK2D. Set-up: species or system human, MV4-11 + K-562 + COLO205 + SK-N-BE2 + OVCAR-8. To be noted: read-out: apparent Kd, compound concentrations: 100 nM and 1000 nM (sheet 'Samples'), n = 1.
For the next assay, the system named is MAPK1. Also noted: species or system human, MV4-11 + K-562 + COLO205 + SK-N-BE2 + OVCAR-8. As to conditions: read-out: apparent Kd, compound concentrations: 100 nM and 1000 nM (sheet 'Samples'), n = 1.
In another assay the test system is CAMK4. Also noted: species or system human, MV4-11 + K-562 + COLO205 + SK-N-BE2 + OVCAR-8. As to conditions: read-out: apparent Kd, n = 1.
A further assay relates to DDR2. Set-up: species or system human, MV4-11 + K-562 + COLO205 + SK-N-BE2 + OVCAR-8. As to conditions: read-out: apparent Kd, compound concentrations: 100 nM and 1000 nM (sheet 'Samples'), n = 1.
The next assay has as its system CDK1_CycB1. To be noted: Highest Assay Concentration (M): 9.9999999999999995E-7.
The test system of another assay is CK2alpha1. As to conditions: Highest Assay Concentration (M): 9.9999999999999995E-7.
A further assay has as its system CK2alpha2. As to conditions: Highest Assay Concentration (M): 9.9999999999999995E-7.
The subject of another assay is DCTPP1. Set-up: species or system human, MV4-11 + K-562 + COLO205 + SK-N-BE2 + OVCAR-8. As to conditions: read-out: apparent Kd, n = 1.
For the next assay, the system named is CSNK1G3. Also noted: species or system human, MV4-11 + K-562 + COLO205 + SK-N-BE2 + OVCAR-8. To be noted: read-out: apparent Kd, compound concentrations: 100 nM and 1000 nM (sheet 'Samples'), n = 1.
The test system of the next assay is ILK. Set-up: species or system human, MV4-11 + K-562 + COLO205 + SK-N-BE2 + OVCAR-8. As to conditions: read-out: apparent Kd, n = 1.
Another assay relates to RPS6KA5. Also noted: species or system human, MV4-11 + K-562 + COLO205 + SK-N-BE2 + OVCAR-8. To be noted: read-out: apparent Kd, n = 1.
A further assay deals with PI4KA. Set-up: species or system human, MV4-11 + K-562 + COLO205 + SK-N-BE2 + OVCAR-8. To be noted: read-out: apparent Kd, n = 1.
The test system of another assay is SIK3. Also noted: species or system human, MV4-11 + K-562 + COLO205 + SK-N-BE2 + OVCAR-8. To be noted: read-out: apparent Kd, n = 1.
The test system of another assay is CLK2. Set-up: species or system human, MV4-11 + K-562 + COLO205 + SK-N-BE2 + OVCAR-8. As to conditions: read-out: apparent Kd, compound concentrations: 100 nM and 1000 nM (sheet 'Samples'), n = 1.
The next assay deals with STRADA. Also noted: species or system human, MV4-11 + K-562 + COLO205 + SK-N-BE2 + OVCAR-8. To be noted: read-out: apparent Kd, n = 1.
[1] abbreviates: compound concentrations:100 nM and 1000 nM (sheet 'Samples').

The text below walks through data of paper PMC11062922 (Nature Chemical Biology, 2023).

Read-outs that look alike come from different tables or passages of the source.

Regarding `CN(c1ccc(NC(=O)N2CCN(CCCN3CCOCC3)CC2)cc1)c1ccnc(Nc2ccc(CS(C)(=O)=O)cc2)n1.Cl` [GW830899A], the results for the potency estimated from few doses in the assay on CAMK2D (CATDS: 3.7668858732559402E-2) and with MAPK1 (CATDS: 2.6373806441713499E-2) were 0.43 µM and 0.807 µM, respectively.
In the case of `CCOC(=O)N1CCC(n2cnc(-c3ccc(F)cc3)c2-c2ccnc(N)n2)CC1` [SB-219952], the potency estimated from few doses was 1.85 µM in the assay on CAMK4 (compound concentrations: 100 nM and 1000 nM (sheet 'Samples'), CATDS: 7.8205742217562803E-3); 0.979 µM in the assay with DDR2 (CATDS: 9.5517965767772696E-3).
For the compound `O=C1NC(=O)/C(=C/c2ccc3ncccc3c2)S1` [RO4603632-000], the concentration for half-maximal inhibition (IC50) in the assay on CDK1_CycB1 turned out to be 8.37e-06 M; with CK2alpha1, 5.79e-07 M; in the assay with CK2alpha2, 3.72e-07 M.
For the compound `Cc1ccc(Nc2ccnc(Nc3ccc4c(c3)CS(=O)(=O)C4)n2)cc1O.Cl` [GW579362A], the figures for the potency estimated from few doses with CAMK2D (CATDS: 4.2472769063291602E-2) and in the assay on MAPK1 (CATDS: 2.9087751414108801E-2) were 0.502 µM and 1.35 µM, respectively.
Take `CN(c1ccc(NC(=O)NCCN2CCOCC2)cc1)c1ccnc(Nc2ccc(CS(C)(=O)=O)cc2)n1.Cl` [GW830365A]: in the assay with DDR2 (CATDS: 5.5525356317498699E-2), the potency estimated from few doses is 0.94 µM.
For `O=C1N=C(NCc2cccs2)O/C1=C\c1ccc2ncccc2c1` [RO4624208-000], in the assay on DCTPP1 (compound concentrations: 100 nM and 1000 nM (sheet 'Samples'), CATDS: 5.0969349281877803E-2), the potency estimated from few doses was 1.27 µM.
For `O=C(O)C(F)(F)F.O=c1[nH]ccc2nc(N[C@@H]3CCNC3)nc(Nc3ccc4c(c3)S(=O)(=O)CC4)c12` [GSK2181306A], the potency estimated from few doses with CSNK1G3 (CATDS: 9.3335280079581504E-3) is 1.06 µM; in the assay on ILK (compound concentrations: 100 nM and 1000 nM (sheet 'Samples'), CATDS: 7.7202242880441098E-3) it was 2.32 µM; in the assay on MAPK1 (CATDS: 9.4433771330179501E-3), 1.02 µM; in the assay on RPS6KA5 (compound concentrations: 100 nM and 1000 nM (sheet 'Samples'), CATDS: 8.4236521656491804E-3) it was 1.55 µM.
Take `CCn1c(-c2cccnc2O)nc2cnccc21` [SB-736715]: the potency estimated from few doses with CSNK1G3 (CATDS: 1.22763705207965E-2) was 2.06 µM; with ILK (compound concentrations: 100 nM and 1000 nM (sheet 'Samples'), CATDS: 1.2476704483333699E-2), 1.98 µM; in the assay on PI4KA (compound concentrations: 100 nM and 1000 nM (sheet 'Samples'), CATDS: 1.5744300181729402E-2) it was 1.17 µM.
As for `O=C(O)C(F)(F)F.O=C(O)C(F)(F)F.O=c1[nH]ccc2nc(N[C@@H]3CCCNC3)nc(Nc3ccc(S(=O)(=O)N4CCOCC4)cc3)c12.O=c1[nH]ccc2nc(N[C@@H]3CCCNC3)nc(Nc3ccc(S(=O)(=O)N4CCOCC4)cc3)c12` [GSK2177277A], the potency estimated from few doses is 1.19 µM in the assay on CAMK4 (compound concentrations: 100 nM and 1000 nM (sheet 'Samples'), CATDS: 6.74489650552607E-3); 0.605 µM with CSNK1G3 (CATDS: 7.8894585802162295E-3); 1.09 µM with SIK3 (compound concentrations: 100 nM and 1000 nM (sheet 'Samples'), CATDS: 6.8651363479693096E-3).
Turning to `COc1cc[nH]c1/C=C1\C(=O)Nc2ccc(F)c(C#CC3(O)CCNCC3)c21.Cl` [RO0282986-001], the potency estimated from few doses in the assay with CAMK2D (CATDS: 2.4491980048065101E-2) is 0.142 µM; in the assay on CLK2 (CATDS: 1.56056735722173E-2), 0.36 µM; in the assay on STRADA (compound concentrations: 100 nM and 1000 nM (sheet 'Samples'), CATDS: 9.4665319729240003E-3), 1.66 µM.
For `O=C(O)C(F)(F)F.O=c1[nH]ccc2nc(N[C@@H]3CCNC3)nc(Nc3cc(Cl)cc(Cl)c3)c12` [GSK2188764A], the potency estimated from few doses in the assay on CAMK4 (setting [1]) is 0.977 µM.
Consider `Cc1cccc(Nc2nc(N[C@H]3CCNC3)ncc2C(N)=O)c1.Cl` [GSK2197149A], for which the values for the potency estimated from few doses in the assay with DCTPP1 (setting [1]) and in the assay on PI4KA (setting [1]) were 1.15 µM and 1.42 µM, respectively.
Consider `NCC(NC(=O)c1cc(-c2cn[nH]c2)c(-c2ccnc3[nH]ccc23)s1)c1ccccc1.NCC(NC(=O)c1cc(-c2cn[nH]c2)c(-c2ccnc3[nH]ccc23)s1)c1ccccc1.O=C(O)C(F)(F)F.O=C(O)C(F)(F)F` (centres unmarked) [GSK1325775A], for which the potency estimated from few doses with PI4KA (compound concentrations: 100 nM and 1000 nM (sheet 'Samples'), CATDS: 3.4236292814805502E-2) was 1.31 µM.
In the case of `CCN(CC)Cc1ccc(Nc2nccc(-c3cnn4ncccc34)n2)cc1` [GW780056X], in the assay with CAMK2D (CATDS: 2.8805291945328802E-2), the potency estimated from few doses was 0.472 µM.
Take `c1ccc(-c2n[nH]cc2Nc2ccnc3ccccc23)nc1` [GW694077X]: the potency estimated from few doses with CLK2 (CATDS: 3.5523964233137598E-2) is 0.477 µM; with DCTPP1 (compound concentrations: 100 nM and 1000 nM (sheet 'Samples'), CATDS: 2.52871729428043E-2) it was 1.4 µM.
As for `Cl.Cn1c(=O)c(Cc2ccccc2F)cc2cnc(NC3CCOCC3)nc21` [RO3305377-001], the potency estimated from few doses in the assay with CAMK4 (compound concentrations: 100 nM and 1000 nM (sheet 'Samples'), CATDS: 1.6194401739627301E-2) was 2.15 µM.
Regarding `Cc1occc1-c1nc(N)c(OC[C@@H](N)Cc2c[nH]c3ccccc23)cc1-c1cc2c(C)n[nH]c2cn1` [GSK1660450B], the potency estimated from few doses in the assay with SIK3 (setting [1]) is 0.154 µM.
As for `Nc1nc(-c2ccc3c(N)n[nH]c3c2)cc(N2CCCC(NC(=O)c3ccccc3)C2)n1` (centres unmarked) [GSK2286775B], the potency estimated from few doses with CAMK4 (setting [1]) was 1.09 µM; with ILK (setting [1]), 1.79 µM.
In the case of `COc1cc[nH]c1/C=C1\C(=O)Nc2ccc(F)c(C#C[C@@H](O)[C@@H](N)[C@@H](C)O)c21` [RO0283120-000], in the assay on STRADA (setting [1]), the potency estimated from few doses was 2.01 µM.
As to `CCn1c(-c2nonc2N)nc2cncc(C(=O)N3CC[C@H](N)C3)c21.Cl` [SB-772077-B], in the assay with RPS6KA5 (setting [1]), the potency estimated from few doses is 0.0483 µM.
`Cl.Cl.NCC(NC(=O)c1cc(-c2ccnc3[nH]ccc23)cs1)c1ccccc1.NCC(NC(=O)c1cc(-c2ccnc3[nH]ccc23)cs1)c1ccccc1` (centres unmarked) [GSK1229959A]: the potency estimated from few doses in the assay with RPS6KA5 (compound concentrations: 100 nM and 1000 nM (sheet 'Samples'), CATDS: 1.83168013487864E-2) was 1.24 µM.
On to `Cl.Cl.NC[C@H](CC1CCCCC1)NC(=O)c1ccc(-c2ccnc3[nH]ccc23)s1.NC[C@H](CC1CCCCC1)NC(=O)c1ccc(-c2ccnc3[nH]ccc23)s1` [GSK1581428A], for which, in the assay with RPS6KA5 (setting [1]), the potency estimated from few doses is 1.34 µM.
As for `CCC(CC)(CC)n1cnc2c(N)ncnc21` [SKF-97620], the potency estimated from few doses was 1.82 µM with CSNK1G3 (CATDS: 2.4754449130961701E-2); 1.35 µM with MAPK1 (CATDS: 2.7105315036477701E-2); 0.553 µM in the assay on PI4KA (compound concentrations: 100 nM and 1000 nM (sheet 'Samples'), CATDS: 3.8493630683817899E-2); 2.22 µM in the assay on STRADA (compound concentrations: 100 nM and 1000 nM (sheet 'Samples'), CATDS: 2.3464375070220901E-2).
Consider `Nc1nc(-c2ccc3c(N)n[nH]c3c2)cc(N2CCCCC2)n1` [GSK2228768A], for which, in the assay with DCTPP1 (setting [1]), the potency estimated from few doses was 1.72 µM.
